Laboratory results: PubChem BioAssay (EPA / NIEHS)
Results filed as inconclusive are left out. Calls of active or inactive are those of the source. The calls were made as follows: active = hit-call score of the fitted dose curve at least 0.9, where 1 is the maximum; inconclusive = response in the unintended direction; inactive = score below 0.9.

Target: Estrogen receptor beta (Homo sapiens) (UniProt Q92731)
Assay: OT_ER_ERbERb_0480: Odyssey Thera (OT) 8-hour HEK293T Protein-Complementation Assay for Estrogen Receptor-beta/-beta Homodimer (AID 2283357);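 also: active means signal gain over DMSO baseline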
Summary of the method: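 Cells (HEK293T, stable ER-beta LBD PCA pair) are treated 8 hours, fixed and Draq5-stained; signal is fluorescence intensity increase relative to vehicle, fitted in the gain direction.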

Sequence of Estrogen receptor beta (Homo sapiens) (Q92731 whole entry, looked up): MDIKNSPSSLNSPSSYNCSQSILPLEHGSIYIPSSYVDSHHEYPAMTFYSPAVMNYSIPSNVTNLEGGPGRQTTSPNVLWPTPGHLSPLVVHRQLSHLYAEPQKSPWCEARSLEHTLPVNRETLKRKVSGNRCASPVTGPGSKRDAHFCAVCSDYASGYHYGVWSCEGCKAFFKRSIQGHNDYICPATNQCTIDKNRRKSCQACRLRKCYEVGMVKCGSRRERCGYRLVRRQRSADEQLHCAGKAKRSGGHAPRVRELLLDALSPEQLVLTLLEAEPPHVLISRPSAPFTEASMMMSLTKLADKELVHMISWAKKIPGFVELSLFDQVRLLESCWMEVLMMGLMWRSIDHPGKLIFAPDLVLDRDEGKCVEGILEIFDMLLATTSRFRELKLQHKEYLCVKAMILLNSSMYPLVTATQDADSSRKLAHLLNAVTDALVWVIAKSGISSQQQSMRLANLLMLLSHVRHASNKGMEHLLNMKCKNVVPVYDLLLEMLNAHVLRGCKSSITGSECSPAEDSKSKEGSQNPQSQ

| Structure (SMILES) | outcome | AC50 |
| --- | --- | --- |
| CCCCCC1CCC(=O)O1 (stereo unspecified) | inactive |  |
| CCCCCCCCOS(=O)(=O)O | inactive |  |
| CC(C)(C)c1ccc(S)cc1 | inactive |  |
| NC(=O)c1cccnc1 | inactive |  |
| CC(=O)OC(C)(C)C | inactive |  |
| O=C(OCc1ccccc1)c1ccccc1O |  | 54.6 µM (active) |
| CCC(C)C1CCCCC1=O (stereo unspecified) | inactive |  |
| CC(C)(C)C1CCC(O)CC1 (stereo unspecified) | inactive |  |
| CCCc1ccc(O)cc1 |  | 33.4 µM (active) |
| c1ccc(OCCOc2ccccc2)cc1 | inactive |  |
| CC(=O)OC/C=C(C)/C=C/C=C(C)/C=C/C1=C(C)CCCC1(C)C | inactive |  |
